Bioassay records: PubChem, Broad Institute
Wnt act: Wnt/beta-catenin pathway activators, primary screen, cell-based, plate reader, single point; activation, % at 9.35 µM; Wnt/beta-catenin reporter cell assay, activator; AID 743398, 2014; 300,000 compounds, 1.2% hits; in the data active = activation above about 30%, passing the limit was not always enough
HSF-1 act: HSF-1 activators, primary screen, NIH3T3-HGL cells, MG132 stress, luminescence, single point | activation, % at 9 µM | NIH3T3-HGL HSF-1 luciferase reporter, 8 h; 100% = twice DMSO control signal | 300,000 compounds, 1.7% hits;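 active = mean replicate activation of at least 50% with a set share of replicates each reaching 50%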
MITF act: activators of MITF-driven TRPM1 promoter reporter, primary screen, cell-based, SK-MEL-5, luciferase, single point. 300,000 compounds, 0.75% hits. SK-MEL-5 TRPM1-promoter luciferase, 24 h; % of positive control, neutral wells = 0. activation, % at 12.5 µM;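 active = mean activation of at least 80% with every replicate also reaching 80%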
HSF1 inh: HSF1 inhibitors in luciferase reporter cells, primary screen, cell-based, NIH3T3, luminescence; NIH3T3-HGL HSE-luciferase, MG132-induced, luminescence 8 h; stronger effect = lower value; activity change, negative = inhibition, % at 7.5 µM (by protocol); 300,000 compounds, 0.77% hits;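 active = more than half of replicate wells show activity change below -50%, luminescence cut by over half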;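 also: luciferase reports HSF-1 transcriptional activity via heat shock element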
esBAF inh: Bmi1 luciferase reporter increase in mESCs, primary screen, esBAF inhibitor project, mouse ES cells, Bmi1 luciferase knock-in, single point | 24 h; 100% = twice the neutral-well signal | reporter increase, % at 12.5 µM | 350,000 compounds, 2% hits; in the data active = activation above about 40%;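 also: a rise in the Bmi1 reporter signal indicates esBAF inhibition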
Hits are given with their value. Sampled rows, rich in hits. Any-hit rate of the full collection: about 3.8%.

Screening COc1ccc2cc(C3=CCCCC3)ncc2c1 returned Wnt act 42, MITF act inactive and esBAF inh inactive.
`N#C/C(=C\c1ccc(O)c([N+](=O)[O-])c1)c1nc2ccccc2s1` gave Wnt act inactive, HSF-1 act inactive, MITF act inactive, HSF1 inh inactive and esBAF inh inactive.
`COCC(=O)Nc1ccc2c(c1)[C@H]1C[C@H](CC(=O)NC3CCCCC3)O[C@@H](CO)[C@H]1O2` gave esBAF inh inactive.
For CCCN(Cc1ccc(C)cc1)C(=O)c1ccc(CNS(=O)(=O)c2ccc(C(C)=O)cc2)cc1 the results were Wnt act inactive, MITF act inconclusive and esBAF inh 62.
For CCCNC(=O)C[C@H]1C[C@H]2c3cc(NC(=O)Nc4ccccc4)ccc3O[C@H]2[C@H](CO)O1 the results were esBAF inh inactive.
`CCCN1C[C@H](C)[C@H](OC)CN(C)C(=O)c2cc(NC(=O)c3ccno3)ccc2OC[C@@H]1C` gave esBAF inh inactive.
`CCOC(=O)c1ccc(NC(=O)C2CC3CCC2C3)cc1` (stereo unspecified) gave Wnt act 46, HSF-1 act 64 and HSF1 inh inactive.
For CNC(=O)C[C@H]1CC[C@@H]2[C@H](COC[C@@H](O)CN2Cc2ccccc2F)O1 the results were esBAF inh inactive.
N/C(=N\NS(=O)(=O)c1ccccc1)c1ccccn1 was read as Wnt act inactive, HSF-1 act inactive, MITF act inactive, HSF1 inh inactive and esBAF inh inactive.
CC(C)c1ccc(/C=N/n2nnnc2Nc2ccccc2)cc1 was read as HSF-1 act 55, MITF act inactive and HSF1 inh inactive.
O=C(Nc1ccc(N2CCCCCC2)cc1)c1ccccc1Cl was read as Wnt act inactive, HSF-1 act 60, MITF act inactive, HSF1 inh inactive and esBAF inh inactive.
`COc1cc(OC)nc(Oc2ccccc2C(=O)Oc2ccc(C)cc2)n1` gave Wnt act inactive, HSF-1 act inactive, MITF act inactive, HSF1 inh inactive and esBAF inh inactive.
For Cc1nc2ccc(NC(=O)c3ccc(Cl)s3)cc2s1 the results were Wnt act inactive, HSF-1 act inactive, MITF act 87, HSF1 inh inactive and esBAF inh 79.
For CNC[C@H]1OCCCC[C@H](C)Oc2ccc(NC(=O)NC3CCCCC3)cc2C(=O)N([C@@H](C)CO)C[C@@H]1C the results were esBAF inh inactive.
For COc1cccc(NC(=O)CSc2nnc(-c3cc(C)n(-c4ccccc4)c3C)o2)c1 the results were Wnt act inactive, HSF-1 act inactive, MITF act inactive and HSF1 inh -53.
Screening C[C@@H]1CN([C@H](C)CO)C(=O)c2cc(C#CC3(O)CCCC3)cnc2O[C@@H]1CN(C)C(=O)CC1CC1 returned esBAF inh inactive.
`O=C(O)C[C@H]1CC[C@@H]2[C@H](COC[C@@H](O)CN2S(=O)(=O)c2ccc(F)cc2)O1` gave esBAF inh inactive.
Screening O=C(NCCC1=CCCCC1)c1cc(COc2c(F)cccc2F)on1 returned Wnt act inactive, HSF-1 act inactive, MITF act inactive, HSF1 inh inactive and esBAF inh inactive.
For Cn1ccnc1SCC(=O)N1CCc2ccccc21 the results were Wnt act inactive, HSF-1 act inactive, MITF act inactive, HSF1 inh inactive and esBAF inh inactive.
Screening CC(=O)N1CCc2cc(S(=O)(=O)C(C)CC(=O)Nc3ccc(OC(F)(F)F)cc3)ccc21 (stereo unspecified) returned Wnt act inactive, HSF-1 act inactive, MITF act inactive, HSF1 inh inactive and esBAF inh 45.
For CNc1ncc(C(=O)c2ccc(Cl)cc2)s1 the results were HSF-1 act inactive, HSF1 inh inactive and esBAF inh inactive.
`Clc1ccccc1OCc1nnc(-c2ccccc2)o1` gave Wnt act inconclusive, HSF-1 act inconclusive, MITF act 88 and HSF1 inh inactive.
C[C@H]1CN([C@@H](C)CO)C(=O)Cc2cc(N(C)C)ccc2O[C@@H]1CN(C)C(=O)Nc1ccc2c(c1)OCO2 was read as esBAF inh inactive.
